From PMC5540273 (PLoS ONE, 2017)

Each compound was assayed on ACVR2A. Conditions: concentration: 1 μM,replicates: in singlicate; n = 1.
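Further: KINOMEscan kinase panel screen.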

Compound | %Inh
CN(c1ccc2c(c1)nc(NCc1ccc(F)cc1)n2C)c1ccnc(Nc2ccc(CS(C)(=O)=O)cc2)n1.Cl [GW813244] | 0%
Cn1ccc2ncnc(Oc3ccc(NC(=O)Nc4cnn(C(C)(C)C)c4)c(Cl)c3)c21 | 0%
O=C(Nc1cccc(C(F)(F)F)c1)c1cccc(Oc2ccc3nccn3n2)c1 | 24%
COc1cc2ncn(-c3cc(OCC4CCCCC4)c(C(N)=O)s3)c2cc1OC [GSK204559] | 18%
Cc1n[nH]c2cc(Nc3ccnc(Nc4cccc(CN5CCOCC5)c4)n3)ccc12 [GW682569] | 0%
CS(=O)c1ccc(-c2coc3ccc(-c4n[nH]c(=O)o4)cc23)cc1 (centres unmarked) | 8%
Cl.Cl.NC[C@H](CC1CCCCC1)NC(=O)c1ccc(-c2ccnc3[nH]ccc23)s1 [GSK1581428] | 61%
Cl.c1ccc(Oc2ccc(Nc3ccnc4cc(-c5ccc(CN6CCNCC6)o5)ccc34)cc2)nc1 [GW567142] | 0%
O=C(Nc1cccc(Oc2ccc3nccn3n2)c1)Nc1cccc(C(F)(F)F)c1 | 22%
Cc1nnc(-c2ccc3occ(-c4ccc(S(C)=O)cc4)c3n2)o1 (centres unmarked) | 0%
Cc1ccc(C(=O)Nc2ccc(Oc3ccc4nc(NC(=O)C5CC5)cn4c3)c(F)c2)c(=O)n1-c1ccccc1 | 0%
C[C@@H](Oc1cc(-n2cnc3cc(-c4cnn(C)c4)ccc32)sc1C(N)=O)c1ccccc1Cl [GSK580432] | 0%
CCN1CCN(CCCC(=O)Nc2n[nH]c3nc(-c4ccc(O)cc4)c(Br)cc23)CC1 [SB-731579] | 0%
COC(=O)c1cccc(NC(=O)NC2CCN(c3ccnc(Nc4cc(OC)c(OC)c(OC)c4)n3)C2)c1 (centres unmarked) [GSK1379767] | 35%
CS(=O)(=O)Nc1ccc(-c2ccnc3[nH]ccc23)cc1 [GSK993273] | 0%
CCOC(=O)N1CCC(n2cnc(-c3ccc(F)cc3)c2-c2ccnc(N)n2)CC1 [SB-219952] | 0%
CN1CCN(CCCNc2nccc(-c3c(-c4ccc(F)cc4)nn4cc(C(N)=O)ccc34)n2)CC1 [GW622475] | 19%
Cl.Nc1n[nH]c2cc(-c3ccccn3)ccc12 [GSK2189892] | 0%
CC(=O)c1c(-c2ccncc2)[nH]c(-c2ccncc2)c1C [GW493036] | 0%

Compound | %Inh
CS(=O)(=O)c1cccc(CNc2nc(Nc3ccc4c(c3)[C@@H]3C[C@@H]4CNC3=O)ncc2C(F)(F)F)c1 | 0%
CNC(=O)c1ccccc1Nc1nc(Nc2cccc(CS(C)(=O)=O)c2)ncc1C.O=CO [GSK1520489] | 7%
Cn1cc(-c2cccc3c(N)c(C(N)=O)nnc23)cn1 | 27%
Cn1ccc2ncnc(Oc3ccc(NC(=O)Nc4cccc(C(F)(F)F)c4)c(F)c3)c21 | 32%
Nc1nccc(-c2ccc3c(N)n[nH]c3c2)n1 [GSK1034945] | 0%
COc1cccc(C2=C(Nc3cccc(Cl)c3)C(=O)NC2=O)c1 [SB-341556] | 0%
CCn1c(-c2nonc2N)nc2cncc(CNC3CCNCC3)c21.Cl [SB-747651] | 0%
Cn1ccc2ncnc(Oc3ccc(NC(=O)Nc4cncc(C(F)(F)F)c4)c(Cl)c3)c21 | 0%
C[C@@H]1CCN(C(=O)N2CCCC2)C[C@@H]1N(C)c1ncnc2[nH]ccc12 | 3%
CC(C)S(=O)(=O)N1CCN(Cc2ccc3c(c2)nc(NC(=O)c2ccsc2)n3C[C@H](O)c2ccccc2)CC1 [GW635815] | 0%
C[C@@H]1CNc2c(sc3ccc4nc(-c5ccc(O)cc5)ccc4c23)C(=O)N1 | 8%
c1ccc(Oc2ccc(Nc3ccnc4ccc(-c5ccccn5)cc34)cc2)cc1 [GW407034] | 6%
Cn1ccc2ncnc(Oc3ccc(NC(=O)Nc4ccnc(C(F)(F)F)c4)c(Cl)c3)c21 | 4%
CC(=O)Nc1ccc(-c2cc3ncnc(SCC(=O)O)c3s2)cc1 | 4%
COc1cccc(OC)c1C(=O)Nc1cccc(-c2nn3ccccc3c2-c2ccnc(Nc3cccc(F)c3)n2)c1 [GSK361065] | 7%
COC(=O)c1cccc(NC(=O)NC2CCN(c3ccnc(NCc4ccc(F)cc4)n3)CC2)c1 [GSK1379860] | 0%
CCn1c(-c2nonc2N)nc2cncc(Br)c21 [SB-738004] | 0%
Cc1ccc(CC(=O)N2CCc3cc(-c4cn(C)c5ncnc(N)c45)ccc32)cc1 [GSK2634758] | 0%

Each compound was assayed on ACVR2B. Conditions: concentration: 1 μM,replicates: in singlicate; n = 1.

Compound | %Inh
CN(c1ccc2c(c1)nc(NCc1ccc(F)cc1)n2C)c1ccnc(Nc2ccc(CS(C)(=O)=O)cc2)n1.Cl [GW813244] | 0%
Cn1ccc2ncnc(Oc3ccc(NC(=O)Nc4cnn(C(C)(C)C)c4)c(Cl)c3)c21 | 0%
O=C(Nc1cccc(C(F)(F)F)c1)c1cccc(Oc2ccc3nccn3n2)c1 | 8%
COc1cc2ncn(-c3cc(OCC4CCCCC4)c(C(N)=O)s3)c2cc1OC [GSK204559] | 32%
Cc1n[nH]c2cc(Nc3ccnc(Nc4cccc(CN5CCOCC5)c4)n3)ccc12 [GW682569] | 39%
CS(=O)c1ccc(-c2coc3ccc(-c4n[nH]c(=O)o4)cc23)cc1 (centres unmarked) | 19%
Cl.Cl.NC[C@H](CC1CCCCC1)NC(=O)c1ccc(-c2ccnc3[nH]ccc23)s1 [GSK1581428] | 0%
Cl.c1ccc(Oc2ccc(Nc3ccnc4cc(-c5ccc(CN6CCNCC6)o5)ccc34)cc2)nc1 [GW567142] | 41%
O=C(Nc1cccc(Oc2ccc3nccn3n2)c1)Nc1cccc(C(F)(F)F)c1 | 9%
Cc1nnc(-c2ccc3occ(-c4ccc(S(C)=O)cc4)c3n2)o1 (centres unmarked) | 0%
Cc1ccc(C(=O)Nc2ccc(Oc3ccc4nc(NC(=O)C5CC5)cn4c3)c(F)c2)c(=O)n1-c1ccccc1 | 16%
C[C@@H](Oc1cc(-n2cnc3cc(-c4cnn(C)c4)ccc32)sc1C(N)=O)c1ccccc1Cl [GSK580432] | 25%
CCN1CCN(CCCC(=O)Nc2n[nH]c3nc(-c4ccc(O)cc4)c(Br)cc23)CC1 [SB-731579] | 2%
COC(=O)c1cccc(NC(=O)NC2CCN(c3ccnc(Nc4cc(OC)c(OC)c(OC)c4)n3)C2)c1 (centres unmarked) [GSK1379767] | 6%
CS(=O)(=O)Nc1ccc(-c2ccnc3[nH]ccc23)cc1 [GSK993273] | 0%
CCOC(=O)N1CCC(n2cnc(-c3ccc(F)cc3)c2-c2ccnc(N)n2)CC1 [SB-219952] | 0%
CN1CCN(CCCNc2nccc(-c3c(-c4ccc(F)cc4)nn4cc(C(N)=O)ccc34)n2)CC1 [GW622475] | 45%
Cl.Nc1n[nH]c2cc(-c3ccccn3)ccc12 [GSK2189892] | 6%
CC(=O)c1c(-c2ccncc2)[nH]c(-c2ccncc2)c1C [GW493036] | 17%

Compound | %Inh
CS(=O)(=O)c1cccc(CNc2nc(Nc3ccc4c(c3)[C@@H]3C[C@@H]4CNC3=O)ncc2C(F)(F)F)c1 | 0%
CNC(=O)c1ccccc1Nc1nc(Nc2cccc(CS(C)(=O)=O)c2)ncc1C.O=CO [GSK1520489] | 54%
Cn1cc(-c2cccc3c(N)c(C(N)=O)nnc23)cn1 | 29%
Cn1ccc2ncnc(Oc3ccc(NC(=O)Nc4cccc(C(F)(F)F)c4)c(F)c3)c21 | 36%
Nc1nccc(-c2ccc3c(N)n[nH]c3c2)n1 [GSK1034945] | 44%
COc1cccc(C2=C(Nc3cccc(Cl)c3)C(=O)NC2=O)c1 [SB-341556] | 0%
CCn1c(-c2nonc2N)nc2cncc(CNC3CCNCC3)c21.Cl [SB-747651] | 0%
Cn1ccc2ncnc(Oc3ccc(NC(=O)Nc4cncc(C(F)(F)F)c4)c(Cl)c3)c21 | 0%
C[C@@H]1CCN(C(=O)N2CCCC2)C[C@@H]1N(C)c1ncnc2[nH]ccc12 | 0%
CC(C)S(=O)(=O)N1CCN(Cc2ccc3c(c2)nc(NC(=O)c2ccsc2)n3C[C@H](O)c2ccccc2)CC1 [GW635815] | 0%
C[C@@H]1CNc2c(sc3ccc4nc(-c5ccc(O)cc5)ccc4c23)C(=O)N1 | 52%
c1ccc(Oc2ccc(Nc3ccnc4ccc(-c5ccccn5)cc34)cc2)cc1 [GW407034] | 13%
Cn1ccc2ncnc(Oc3ccc(NC(=O)Nc4ccnc(C(F)(F)F)c4)c(Cl)c3)c21 | 13%
CC(=O)Nc1ccc(-c2cc3ncnc(SCC(=O)O)c3s2)cc1 | 30%
COc1cccc(OC)c1C(=O)Nc1cccc(-c2nn3ccccc3c2-c2ccnc(Nc3cccc(F)c3)n2)c1 [GSK361065] | 27%
COC(=O)c1cccc(NC(=O)NC2CCN(c3ccnc(NCc4ccc(F)cc4)n3)CC2)c1 [GSK1379860] | 23%
CCn1c(-c2nonc2N)nc2cncc(Br)c21 [SB-738004] | 9%
Cc1ccc(CC(=O)N2CCc3cc(-c4cn(C)c5ncnc(N)c45)ccc32)cc1 [GSK2634758] | 0%
